These results are taken from PubChem BioAssay (NCI).

Compounds without any hit were thinned out: in the full panel of roughly 83,000, 20% have a hit.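 Plates (96-well) were seeded with cells, treated with compound at one concentration, and incubated for 48 hours before percent growth was determined.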 Values without a mark were called inactive. Activity calls are given as the source filed them. Rule for the calls: active = growth percent below 10; inactive = the rest.

Holding throughout (assay): NCI-60 one-dose screen, 48 h (100 = growth as untreated, 0 = no growth, -100 = all killed)
Holding throughout (settings): 10 µM

The test system of assay [1] is SK-MEL-2 melanoma.
Assay [2] relates to EKVX NSCLC.
For assay [3], the system named is SN12C renal.
The subject of assay [4] is UO-31 renal.
In assay [5] the test system is TK-10 renal.
The test system of assay [6] is ACHN renal.
Assay [7] deals with CAKI-1 renal.
The subject of assay [8] is A498 renal.
The subject of assay [9] is CCRF-CEM leukemia.
In assay [10] the test system is MOLT-4 leukemia.
The test system of assay [11] is OVCAR-8 ovarian.
The subject of assay [12] is OVCAR-5 ovarian.
The test system of assay [13] is OVCAR-4 ovarian.
Assay [14] has as its system SK-OV-3 ovarian.
The test system of assay [15] is IGROV1 ovarian.
The test system of assay [16] is OVCAR-3 ovarian.
Assay [17] has as its system HS 578T breast.
Assay [18] deals with NCI/ADR-RES ovarian.
In assay [19] the test system is SR leukemia.
The subject of assay [20] is RPMI-8226 leukemia.

On to `CCN1C(=O)CC(SC2CC(=O)N(CC)C2=O)C1=O` (centres undefined), for which the growth in assay [1] was 93.6%; in [2], 95.9%; in [3], 98.6%; in assay [4], 80.2%; in [5], 89.4%; in assay [6], 106%. Moreover, the growth is 95.1% in assay [7]; 74.9% in assay [8]; 94.1% in assay [9]; 72% in assay [10]; 109% in assay [11]; 106% in assay [12]. Besides, the growth is 102% in assay [13]; 103% in assay [14]; 107% in [15]; 107% in assay [16]; 101% in assay [17]; 98.7% in assay [18].
For `C[C@@H](C[C@H](CCO)c1ccccc1)c1ccc2ccccc2c1`, the growth was -0.232% (active) in assay [1]; -44% (active) in assay [2]; -80.8% (active) in assay [3]; -86% (active) in [4]; -6.8% (active) in assay [5]; -91.3% (active) in assay [6]. Besides, the growth is 10.5% in [7]; -0.126% (active) in assay [8]; -54.2% (active) in assay [10]; -41.4% (active) in [19]; -18.8% (active) in [20]; -39% (active) in assay [11]. In addition, the growth in [12] was -69% (active); in assay [13], -81% (active); in [14] it was 23.8%; in assay [15], -54.5% (active); in [16], -88% (active); in [17], -9.29% (active). The growth in assay [18] is -60.5% (active).
Take `CCOC(=O)/C(=C(\C)N)C1CC(=O)NC1=O` (centres undefined): the growth in assay [1] is 123%; in assay [2] it was 102%; in [3], 96.5%; in [4] it was 87.9%; in [5], 118%; in [6], 94%. Besides, the growth was 98.2% in assay [7]; 107% in assay [8]; 96.2% in assay [9]; 104% in [10]; 102% in assay [19]; 101% in assay [20]. The growth in assay [12] was 102%; in [14] it was 107%; in assay [15], 118%; in assay [16] it was 109%; in [17], 97.5%; in assay [18], 92.8%.
Consider `O=C1OC(C(Cl)(Cl)Cl)OC1C(Cl)(Cl)Cl` (centres undefined), for which the growth in assay [1] is 102%; in [2] it was 106%; in assay [3] it was 97.1%; in [4], 89.4%; in [5], 110%; in assay [6], 113%. The growth in assay [7] is 113%; in assay [8], 109%; in assay [9] it was 104%; in assay [10], -10.8% (active); in assay [20], 104%; in assay [11] it was 104%. In addition, the growth in assay [12] is 105%; in [13], 113%; in [16] it was 109%; in assay [17] it was 117%; in assay [18], 108%.
With `CN(C)c1ccc(/C=N/NC(=O)c2cccc3ccccc23)c(Cl)c1`, the growth was 28% in assay [1]; 45.2% in assay [2]; 42.9% in assay [3]; 57.5% in assay [4]; 63.8% in [5]; 51.2% in assay [6]. Besides, the growth in assay [7] was 48.5%; in [8] it was -3.25% (active); in assay [9], 10.1%; in assay [10], 15.5%; in assay [20], 7.96% (active); in [11], 36.5%. Also, the growth was 58.1% in [12]; 50.9% in assay [13]; 16.9% in assay [14]; 46.1% in assay [15]; -17.4% (active) in assay [16]; -9.37% (active) in [18].
Take `O=C(O)c1cc([N+](=O)[O-])ccc1Oc1ccccc1`: the growth is 103% in [1]; 97.9% in assay [2]; 95.3% in assay [3]; 83.5% in assay [4]; 88.5% in assay [5]; 101% in assay [6]. Besides, the growth in [7] was 101%; in assay [8] it was 102%; in assay [9], 101%; in assay [19], 91%; in assay [20], 97.8%; in assay [11], 97%. Also, the growth was 101% in [12]; 106% in assay [14]; 114% in assay [15]; 105% in [16]; 93.8% in [17]; 101% in assay [18].
`COc1ccc(-c2csc(NC(=O)c3ccc(Cc4n[nH]c(=O)c5cccnc45)cc3)n2)cc1`: the growth was 110% in assay [1]; 66.6% in assay [2]; 89.1% in assay [3]; 51.9% in [4]; 115% in assay [5]; 88.2% in assay [6]. Further, the growth in assay [7] was 84.5%; in [8], 95.8%; in [10], 97.2%; in [19], 118%; in assay [20] it was 82.6%; in assay [11], 93.8%. Moreover, the growth in assay [12] is 95%; in [13] it was 94.5%; in assay [14], 95.1%; in assay [15] it was 75.4%; in assay [16], 103%; in assay [17], 99.1%. In addition, in assay [18], the growth is 94.1%.
Turning to `NC(N)=N/N=C(\N=Nc1ccccc1)c1ccc(Cl)cc1`, the growth in assay [1] was 52.5%; in assay [2] it was 49.2%; in [3] it was 76.3%; in assay [4], 4.05% (active); in [5] it was 65.8%; in assay [6], 25.1%. Moreover, the growth in [7] was 1.66% (active); in [8], 14.7%; in assay [9], -4.7% (active); in [10] it was 2.47% (active); in assay [11], 26.2%; in [12], 24.9%. Further, the growth is 51.8% in [13]; 55.5% in [14]; 46.3% in assay [15]; 12.6% in [16]; 65.2% in assay [17]; 8.53% (active) in [18].
For `Cc1ccc(C(=O)/C=C/c2ccccc2)s1`, the growth in assay [1] is 102%; in assay [2], 82.3%; in assay [3], 103%; in [4] it was 77.7%; in [5], 108%; in assay [6], 121%. Besides, the growth in assay [7] was 92.4%; in assay [8] it was 90.5%; in assay [9], 99.8%; in [10], 100%; in [19], 88.3%; in assay [11], 111%. In addition, the growth was 110% in assay [12]; 133% in assay [13]; 130% in assay [14]; 79.4% in assay [15]; 89.6% in assay [16]; 106% in [17]. Also, the growth in [18] was 113%.
